Screening results from PubChem.
In the library only some 0.71% were active in any assay of this set; here they are far more common.
CBFb-RUNX1 inh – CBF-beta/RUNX1 interaction disruption; AlphaScreen CBFb-His/RUNX1-biotin binding, biochemical; Potency, µM (highest dose often 59.8 µM), usual class: inhibitors; Q01196+Q13951; AID 1477; 230,000 tested, under 10 active
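AlphaScreen proximity signal reports loss of binding between His-tagged CBF-beta and biotin-labelled RUNX1, each at 30 nM. Proteins are pre-associated for 20 minutes, compounds added for 15 minutes, then beads for 90 minutes, all at ambient temperature.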
Epigenetic derep – regulators of epigenetic silencing causing reporter derepression in mouse cells; Potency, µM (series often up to 53.9 µM), usual class: activators; murine LDR cells, GFP reporter derepression, 30 h; AID 1865; 280,000 compounds, 0.2% hits; also: nearly all actives have a fitted effect of over 60% in size
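Readout is the number of GFP-expressing murine LDR cells, counted by cytometry following washing. Cells were treated with compound for 30 h at 37 C; the stably integrated CMV-GFP locus is normally silent.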
TR SRC2 fluor cs – alters Texas Red total fluorescence, flagging assay interference; Potency, µM (doses to about 106 µM); 280,000 compounds, 0.29% hits; TRb/SRC2 Texas Red total fluorescence interference; active = well fitted curve in either direction with a large enough effect; inconclusive = small, poorly fitted or top-dose-only effect
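Human TRb ligand-binding domain at 0.6 uM with 20 nM Texas Red SRC2 peptide in Tris buffer containing 1 uM T3 and 5% DMSO, incubated with compound 5 h at ambient temperature. Total fluorescence (555/632 nm) calculated as parallel + 2 × perpendicular.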
TRb SRC2 PPI – disrupts binding of human TR beta to SRC2. AID 1469. Potency, µM (doses to about 106 µM), actives largely listed as inhibitors. 280,000 compounds, 0.065% hits. TRbeta-SRC2 peptide binding, fluorescence polarization; receptor liganded with 1 µM T3; also: nearly all actives have a fitted effect of over 50% in size
Target sequence (P10828 whole entry, looked up): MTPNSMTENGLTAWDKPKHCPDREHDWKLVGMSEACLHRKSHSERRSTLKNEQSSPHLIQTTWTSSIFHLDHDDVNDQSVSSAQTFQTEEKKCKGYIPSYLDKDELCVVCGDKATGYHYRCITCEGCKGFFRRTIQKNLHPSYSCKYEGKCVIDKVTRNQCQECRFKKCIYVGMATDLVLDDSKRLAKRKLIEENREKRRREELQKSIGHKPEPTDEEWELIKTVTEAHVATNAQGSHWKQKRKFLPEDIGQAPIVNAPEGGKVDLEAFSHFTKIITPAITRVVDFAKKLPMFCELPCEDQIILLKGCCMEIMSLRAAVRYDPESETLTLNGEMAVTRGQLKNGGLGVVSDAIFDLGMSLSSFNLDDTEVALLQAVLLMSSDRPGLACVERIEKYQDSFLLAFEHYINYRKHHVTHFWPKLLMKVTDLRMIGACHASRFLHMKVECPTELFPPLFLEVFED
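A fluorescence polarization screen tested compounds at multiple concentrations against complex formation between 0.6 uM TRb ligand-binding domain and 20 nM Texas Red SRC2 peptide, with 1 uM T3 present; readout after 5 hr.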
RGS12 GoLoco inh – inhibitors of human Gai1-RGS12 GoLoco interaction (red fluorophore) | Gai1:RGS12 GoLoco peptide FP, rhodamine, 10 min | Potency, µM (top dose mostly 61.6 µM), most hits filed as inhibitors | 230,000 compounds, 0.44% hits | AID 880; active = well fitted inhibition curve with a large enough effect, not every such curve was filed as active; inactive = no such curve, though single readings can be large or run the other way; also: nearly all actives have a fitted effect of over 30% in size
A number is an active result; i = inactive; ? = inconclusive; nt = not tested or not shown; ! = not confirmed by another sample; [ ] = another dose, or the depositor's remark. Unless noted, calls follow the shape of the dose curve; as a rule, active = well fitted curve in the direction sought with a large enough effect; inconclusive = small, poorly fitted or top-dose-only effect, or another doubt; inactive = no such curve, though single readings can be large; an effect the other way counts as inactive or inconclusive.

SMILES | CBFb-RUNX1 inh | Epigenetic derep | TR SRC2 fluor cs | TRb SRC2 PPI | RGS12 GoLoco inh
Cc1ccc(-n2sc3ccccc3c2=O)cc1 | i | i | i | i | 10µM
CCS(=O)(=O)c1ccc(N=Nc2ccc(O)c3ncccc23)c(OC)c1 | nt | 3.5µM | i | i | i
Cc1ccc(OC2C(O)COC2/C=C/C#Cc2ccc(C(C)(C)C)cc2)cc1 (centres undefined) | i[13.1 µM] | i[10.1 µM] | i[11.2 µM] | i[11.2 µM] | nt
CCn1cc(S(=O)(=O)c2cccc(Cl)c2)c(=O)c2cc(F)c(N3CCN(c4ccccc4)CC3)cc21 | nt | i | i | i | nt
C[C@]12CC[C@@H]3c4cc(O)c(O)cc4CC[C@H]3[C@@H]1CC[C@@H]2O | i | i | i | i | 7.94µM
COc1ccccc1C(=O)Nc1c(C(=O)c2ccccc2)oc2ccccc12 | nt | i | 0.056µM[quencher] | i | nt
COc1ccc(C(=O)NCC(c2cccnc2)N2CCc3ccccc32)cc1OC (centres undefined) | nt | i | i | i | nt
CC(=O)OC1CC(OC(C)=O)[C@]2(C)C(CC(=O)[C@]3(C)C2CC[C@@]2(C)C(c4ccoc4)OC(=O)C4O[C@@]423)C1(C)C (some centres undefined) | i | i | i | i | 22.4µM
c1nc2nc(Nc3ccc(N4CCOCC4)cc3)nc(NC3CCCCC3)c2[nH]1 | ? | nt | i | i | nt
CCC(=O)/C=C1/Sc2ccccc2N1CC | i | i | i | i | i
O=C(NCC(c1cccnc1)N1CCc2ccccc21)c1ccc(F)cc1 (centres undefined) | nt | i | 0.0794µM[quencher] | ? | nt
CCn1ccc2cc(OC)ccc2c1=S | i | i | i | i | i
Cc1ccc2c(c1)N(CC(=O)NCc1ccccc1Br)C(=O)c1cccnc1O2 | nt | i | i | i | nt
Nc1c(C(=O)Nc2ccccc2F)sc2nc(Cc3ccccc3)cc(C(F)(F)F)c12 | i | 13µM | i | i | i
COc1cccc([C@@H]2Oc3ccc(OC)cc3C(=O)[C@H]2OC(=O)Nc2ccc(OC(F)F)cc2)c1 | i | i | i | i | i
CCOc1ccc(CCNC(=O)c2ccc(-n3c(C)cc4c3CCC(C)C4)cc2)cc1OCC (centres undefined) | nt | ? | i | i | nt
Cc1cccc(C)c1NC(=O)CN(C)S(=O)(=O)c1ccc2[nH]c3c(c2c1)CCCC3 | nt | i | 22.4µM[quencher] | i | nt
CN1\C(=C/C=C/C=C/C=[N+](C)C)C(C)(C)c2ccccc21 | i | i | 50µM[fluorescent] | ? | i
Cc1ccccc1-n1c(C)cc(/C=N/Nc2ccc([N+](=O)[O-])cn2)c1C | i | i | i | i | 3.16µM
Cc1cccc(N2CCN(C(=O)C3CCN(c4ncnc5c4nc4n5CCCCC4)CC3)CC2C)c1 (centres undefined) | nt | i | 20µM[quencher] | i | nt
CCCCC(CC)COC(=O)CS (centres undefined) | nt | nt | i | i | nt
CCN1/C(=C/c2sc(-c3ccccc3C)c[n+]2C)Sc2ccccc21 | i | i | i | i | 10µM
CCC1CC=CC2C1C(=O)N(Cc1ccccc1)C2c1ccoc1 (centres undefined) | i | nt | i | i | nt
C[N+]1(CCCCSc2ccc(O)cc2)CCCCC1 | i | i | i | i | 0.63µM
O=C(O)Cn1c(-c2cccs2)cc2cc(Cl)ccc21 | nt | i | i | i | nt
SMILES | CBFb-RUNX1 inh | Epigenetic derep | TR SRC2 fluor cs | TRb SRC2 PPI | RGS12 GoLoco inh
CC(C)N1CCc2c(sc(NC(=O)CCc3ccccc3)c2C(N)=O)C1 | i | i | i | i | i
CC1=CC(=O)CC(C)(C)C1 | nt | nt | i | i | nt
O=C1/C(=C/c2ccc(O)c(O)c2)Oc2ccccc21 | ? | nt | i | i | nt
Oc1cccc(-c2nc3ccccc3s2)c1 | i | i | i | i | i
CCN1/C(=C/c2cc[n+](CCCS(=O)(=O)[O-])c3ccccc23)Sc2ccccc21 | i | 13µM | i | i | i
O=C(Cn1c(-c2cccs2)cc2ccccc21)NCCCN1CCN(c2ccc(F)cc2)CC1 | nt | i | 63.1µM[quencher] | ? | nt
C[N+]1(CC(O)COCC2COc3ccccc3O2)CCOCC1 (centres undefined) | i | i | i | i | 2µM
Cc1ccc(N=Nc2ccc(O)c3ncccc23)cc1C | i | i | i | i | i
Cc1ccc(CNc2ncnc3onc(-c4ccc(F)cc4)c23)cc1 | nt | i | 0.0891µM[quencher] | i | nt
COc1cc2c(cc1O)CCC1C2CC[C@]2(C)[C@@H](O)CC[C@@H]12 (some centres undefined) | i | i | i | i | i
CCN(c1ccccc1)S(=O)(=O)c1nnc(NC(=O)COc2cccc(C)c2)s1 | nt | 8.91µM | i | i | nt
Cc1c2cc(O)c(=O)cc-2oc2cc(O)c(O)cc12 | nt | i | i | i | 7.9µM
COc1cccc(N2CCN(C(=O)Cn3c(-c4cccs4)cc4ccccc43)CC2)c1 | nt | i | 39.8µM[quencher] | ? | nt
CCSc1ccc2cc(OC)ccc2[n+]1CC | i | i | i | i | 2.5µM
CN1CCc2c(sc(NC(=O)CSc3ccc(F)cc3)c2-c2nc3ccccc3s2)C1 | nt | 3.16µM | i | i | nt
CCCCOc1cccc(C(=O)N2CCN(CCc3ccncc3)CC2)c1 | nt | i | i | i | nt
OC(COCC1COc2ccccc2O1)CN1CCN(c2ccccc2)CC1 (centres undefined) | i | i | i | i | i
O=c1[nH]c2ccc(NCc3ccc(-c4ccc(Cl)cc4)o3)cc2[nH]1 | nt | i | 100µM[quencher] | ? | nt
CCCCCCC(O)CCCCCCCCCCC(=O)OC (centres undefined) | nt | nt | i | i | nt
NCCC[C@@H](CC(=O)N[C@@H]1CCNC[C@H]1C(=O)N[C@H](CC(=O)N[C@@H](CCC(=O)O)CC(=O)O)Cc1ccccc1)NC(=O)C[C@H](Cc1c[nH]c2ccccc12)NC(=O)[C@@H]1CCCC[C@H]1N | i | i | i | i | 20µM
Cc1cc(N2CCOCC2)nc(N)n1 | i | i | i | i | i
O=C(O)CNC(=O)[C@@H](CS)Cc1ccccc1 | i | i | i | i | i
O=c1cc(-c2ccccc2)oc2cc(O)c(O)c(O)c12 | ? | i | 45µM![quencher] | ? | i
COc1ccc2[nH]c(O)c(N=O)c2c1 | i | i | i | i | 16µM
Cc1ccc(N=C2NC(=O)/C(=C/C=C/c3ccco3)S2)cc1 | nt | i | 40µM[quencher] | ? | i
CCOC(=O)c1ccc2c(c1)n(CC)c(/C=C/N(C)c1ccccc1)[n+]2CC | i | i | i | i | 1.58µM
Cc1cccc(N2CCN(C(=O)C3CCN(c4ncnc5c4nc4n5CCCCC4)CC3)CC2)c1C | nt | i | ? | i | nt
COc1cc(NC(=O)N2CCC(CN3CCc4ccccc4C3)CC2)cc(OC)c1 | nt | i | ? | i | nt
COC(=O)c1ccc2c(c1)nc(C)n2CCO | i | i | i | i | i
CCN1CCN(c2c(/C=C3\SC(=S)N(Cc4ccco4)C3=O)c(C)c(C#N)c(=O)n2C)CC1 | i | 7.1µM | i | i | i
